HT1080 IDH1KD tx – HT-1080 IDH1 knockdown cell toxicity (counter line); 360,000 compounds, 2% hits; HT-1080 IDH1 knockdown viability, ATP luminescence, 48 h; Potency, µM (top dose mostly 46.1 µM), without a hit: top-dose activity, negative = toxicity, actives largely listed as cytotoxic; AID 686971;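 further: 0% = DMSO wells and -100% = cell-free medium wells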
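Cytotoxicity counter-line: IDH1KD HT-1080, 48 h, CellTiter-Glo. Curves classed by r2, magnitude and activity.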
SW480 rereplic – induces DNA re-replication in SW480 colon adenocarcinoma cells; SW480 DNA re-replication, Hoechst DNA content imaging, 48 h; Potency, µM (doses to about 46.1 µM), inactives show at the top dose re-replication activation, usual class: activators; 340,000 compounds, 1.8% hits; AID 624297; further: % of control where 0% means no effect; nearly all actives have a fitted effect of over 55% in size
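SW480 cells exposed to compounds for 48 hr at 37 C, 5% CO2, then Hoechst-stained 40 min. Nuclear DNA content imaged by fluorescence scanning (405 nm excitation, 500-530 nm emission); re-replication scored as increased high-intensity nuclei.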
MCF10A rerep – inducers of DNA re-replication in MCF 10A breast cells; MCF 10A DNA re-replication, Hoechst nuclear intensity, 48 h; Potency, µM (top dose mostly 46.1 µM), for inactives: top-dose activity, positive = re-replication, actives largely listed as activators; 350,000 compounds, 2.9% hits; AID 624296; further: % of control where 0% means no effect; nearly all actives have a fitted effect of over 50% in size
KB-3-1 cytotox – KB-3-1 parental cell cytotoxicity | KB-3-1 viability, CellTiter-Glo ATP luminescence, 72 h | Potency, µM (doses to about 46.1 µM), usual class: cytotoxic | 400,000 compounds, 1.4% hits | AID 1347075; further: on the % scale 0 is the no-effect control and ±100 the full control effect; nearly all actives have a fitted effect of over 60% in size
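Viability of parental KB-3-1 cells, measured by CellTiter-Glo luminescence, followed a 72 h incubation at 37 °C with pinned compounds in phenol-red-free DMEM containing 10% FBS.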
KB-V1 MDR tox – KB-V1 MDR subline cytotoxicity; KB-V1 MDR cells viability, CellTiter-Glo, 72 h; Potency, µM (highest dose often 46.1 µM), most hits filed as cytotoxic; 400,000 compounds, 3.4% hits; AID 1347076; further: on the % scale 0 is the no-effect control and ±100 the full control effect; nearly all actives have a fitted effect of over 60% in size
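In this primary screen, KB-V1 cells overexpressing P-gp are incubated with library compounds (lowest to highest concentration) for 72 h at 37 degrees C before a luminescent ATP viability read.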
HT1080-NT tox – kills 2HG-producing HT-1080-NT fibrosarcoma cells | HT-1080-NT fibrosarcoma viability, CellTiter-Glo ATP luminescence, 48 h | Potency, µM (top dose mostly 46.1 µM), for the others: at the highest dose activity, negative = less viability, usual class: cytotoxic | 360,000 compounds, 1.6% hits | AID 686970;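 further: NT is the 2HG producing partner of a matched IDH1 knockdown line; 0% = DMSO-treated cells and -100% = media-only wells without cells; nearly all actives have a fitted effect of over 55% in size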
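Toxicity toward the 2HG-producing NT line was scored as %Activity, normalised to DMSO and no-cell wells, from CellTiter-Glo luminescence after 48 hours' treatment.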
An asterisk follows results filed as active; i = inactive; ? = inconclusive; . = no result given; [ ] = dose if it differs, or a comment. Sampled rows, rich in hits. Any-hit rate of the full collection: about 8%. The call rests on the fitted dose curve; in most records, active means well fitted curve in the direction sought with a large enough effect; inconclusive means small, poorly fitted or top-dose-only effect, or another doubt; inactive means no such curve, though single readings can be large; an effect the other way counts as inactive or inconclusive. Potency means the concentration at half of the fitted maximal effect.

SMILES	HT1080 IDH1KD tx	SW480 rereplic	MCF10A rerep	KB-3-1 cytotox	KB-V1 MDR tox	HT1080-NT tox
C/C(=N\NC(=O)c1ccccn1)c1ccc(Cl)cc1	4%	-8%	-17%	i	?	8%
CCCC(=O)Nc1nc2ccc(S(=O)(=O)N3CCCCC3)cc2s1	4.1µM*	3.7µM*	?	13µM*	?	?
CS(=O)(=O)Nc1cccc(-c2cc(NC=O)c3ncc(-c4ccc(F)cc4)n3c2)c1	8.2µM*	.	.	i	?	12µM*
O=C(N/N=C/c1ccccn1)c1cc(-c2ccc(Br)s2)[nH]n1	?	-1%	?	i	i	?
CC1Cc2ccccc2N1S(=O)(=O)c1cnc(Cl)c(Br)c1 (configuration not stated)	-12%	?	?	i	i	-1%
CCn1ccnc1CN(C)Cc1cn(-c2cccc(C)c2)nc1-c1cccc(F)c1	-29%	?	5.8µM*	?	?	-16%
CCOc1ccccc1NC(=O)c1cccc(S(=O)(=O)N(Cc2ccccc2)c2ccccc2OC)c1	4%	16%	?	i	8.2µM*	0%
COc1ccc(C(=O)Nc2cc(S(=O)(=O)c3ccc(Cl)cc3)c(O)c(C)c2C)cc1	.	.	.	i	i	.
CCOc1ccc(OCc2cccc(C(=O)N3CCCCCC3)c2)cc1	-1%	11%	?	i	?	-16%
CCC1=Nc2cc(C(=O)O)ccc2Sc2ccccc21	2%	-3%	2%	i	i	0%
CO/N=C(/C(=O)N[C@@H]1C(=O)N2C(C(=O)O)=C(CSC(=O)c3ccco3)CSC12)c1csc(N)n1 (some centres not stated)	.	0%	5%	.	.	.
Cc1ccccc1C(=O)N/N=C/c1ccc(Sc2ccccn2)o1	0%	0%	-6%	i	21µM*	-9%
CCCCC(O)(CCCC)C(=O)NN(C(=O)OCC)c1ccccc1	17%	-6%	11%	i	13µM*	12%
CC(=O)c1ccc(NC(=O)c2sc3nc(N4CCOCC4)c4c(c3c2N)CCCC4)cc1	1%	?	2.3µM*	i	i	0%
Cc1ccc[n+](CC(=O)Nc2cccc([N+](=O)[O-])c2)c1	-2%	1%	-10%	i	?	-4%
Cc1cc(S(=O)(=O)N2CCN(c3c(C)cccc3C)CC2)ccc1F	?	-2%	9%	i	?	?
COCC(=O)Nc1ccc2c(c1)OCC(=O)N2Cc1ccc(C)cc1	-5%	5%	23µM*	i	i	2%
Cc1ccccc1C1c2[nH]c3ccccc3c2C[C@H]2C(=O)N(c3ccccc3C(=O)NCCCN3CCOCC3)C(=O)N12 (some centres not stated)	-9%	?	12µM*	i	i	-13%
Cn1nnnc1Sc1ncnc2scc(-c3ccccc3)c12	-23%	16µM*	?	?	?	-4%
COc1cc([N+](=O)[O-])ccc1NC(=O)N1CCC2(CC1)Nc1cc(F)ccc1-n1cccc12	.	.	.	i	i	.
Cc1cc(C=C2C(=O)c3ccccc3C2=O)c(C)n1-c1ccc(Cl)cc1	13%	-8%	8%	?	16µM*	9%
O=C(CSc1nc2ccccc2c(=O)n1CCC(=O)NC1CCCCC1)Nc1ccccc1Cl	.	.	.	i	i	.
CCC(C)NCCCOc1ccc(Cl)cc1C(C)(C)C (configuration not stated)	-16%	-11%	?	i	?	-8%
Cc1cccc(C)c1OCc1cc(C(=O)N2CCCC2c2nonc2C)no1 (configuration not stated)	4%	?	8.2µM*	i	i	2%
CCOCc1c(C(=O)Nc2ccc3nc(N4CCOCC4)sc3c2)oc2ccccc12	-10%	2%	?	?	21µM*	-2%
SMILES	HT1080 IDH1KD tx	SW480 rereplic	MCF10A rerep	KB-3-1 cytotox	KB-V1 MDR tox	HT1080-NT tox
Cc1nn(C)c(C)c1CN(Cc1nc(-c2cc(F)ccc2F)oc1C)C1CC1	?	1%	4%	i	16µM*	-16%
Nc1ccccc1C(=O)/C=C/c1ccc2c(c1)OCO2	-20%	18µM*	?	i	?	-22%
CCOC(=O)c1cnc(SCC(=O)Nc2ccc(N3CCOCC3)c(Cl)c2)nc1N	1%	0%	-9%	i	i	8%
COc1cc2ccccc2cc1C(=O)Nc1ccc(O)cc1	?	-7%	4%	i	i	-29%
N#CCCC(CCC#N)(CCC#N)c1cc[n+](CCc2ccccn2)cc1	4%	-6%	-15%	i	?	0%
CCOc1ccc2nc(NS(=O)(=O)Cc3ccccc3)sc2c1	6.5µM*	?	0.23µM*	?	?	5.8µM*
CCOc1ccc(NC(=O)c2ccc3c(c2)S(=O)(=O)N=C2CCCCCN23)cc1	-1%	.	.	i	i	4%
CCSc1ccc(C(=O)Nc2cccc(C)n2)cc1[N+](=O)[O-]	-9%	-57%	-57%	?	?	-1%
CCC(=O)Nc1cccc(C2=NN(c3ccccc3)C(c3ccc(OC)cc3)C2)c1 (configuration not stated)	-6%	18µM*	?	i	i	-20%
Cc1cc(C)cc(NC(=O)/C(C#N)=C/c2cn(CC(=O)NCc3ccco3)c3ccccc23)c1	9.2µM*	?	29%	?	?	10µM*
CN(C)c1ncnc2c1ncn2-c1ccccc1	-4%	4%	0%	i	?	-1%
CN(C)CCn1c(=N)n(CC(O)c2ccc(Cl)c(Cl)c2)c2ccccc21 (configuration not stated)	?	?	?	?	i	23µM*
COc1ccc(NC(=O)c2c(Nc3ccccc3)sc(C(=O)c3ccc(F)cc3)c2N)cc1	?	5%	18%	2.1µM*	?	?
COc1ccc(S(=O)(=O)Nc2cc(C)cc(C)n2)c2ccccc12	0%	13%	10%	i	i	7%
O=C(COc1ccc(CNC[C@H]2O[C@@H](n3ccc(=O)[nH]c3=O)[C@H](O)[C@@H]2O)cc1)Nc1nccs1	?	.	.	i	i	20%
CSc1nc(Sc2ccccc2Cl)c2ccccc2n1	?	?	23µM*	?	?	?
COc1cc(/C=N/Nc2nncn2N)ccc1OCc1c(C)no[n+]1[O-]	?	1%	18µM*	i	?	?
Nc1cccc(-n2cccc2)c1	0%	-7%	-2%	i	?	-4%
O=C(CN1C(=O)c2ccccc2C1=O)c1ccccc1	18%	-4%	-12%	i	i	15%
